Screen size: about 350,000 compounds; about 31,000 (8.9%) were called active. About 15% were inconclusive and are not listed. Calls come from the whole dose curve; as a rule, active = well fitted inhibition curve with a large enough effect; inconclusive = small, poorly fitted or top-dose-only effect; inactive = no such curve, though single readings can be large or run the other way. The sample as a whole holds a higher share of actives than the screen did.
% is set by controls: 0 for no effect and ±100 for the full control effect; potency is the fitted concentration of half-maximal effect.

Chain of Histone-lysine N-methyltransferase EHMT2 (Homo sapiens) (Q96KQ7 913-1193 limits assumed): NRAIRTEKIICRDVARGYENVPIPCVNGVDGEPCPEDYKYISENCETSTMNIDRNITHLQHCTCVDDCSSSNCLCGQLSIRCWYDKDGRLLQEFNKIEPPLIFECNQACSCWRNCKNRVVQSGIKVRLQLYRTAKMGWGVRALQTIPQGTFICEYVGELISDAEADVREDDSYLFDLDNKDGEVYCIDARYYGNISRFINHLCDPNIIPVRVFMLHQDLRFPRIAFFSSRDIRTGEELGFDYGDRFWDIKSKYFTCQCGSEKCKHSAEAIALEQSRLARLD

For the experiment, the target named is Histone-lysine N-methyltransferase EHMT2 (Homo sapiens) (UniProt Q96KQ7). Kind of experiment: qHTS Assay for Inhibitors of Histone Lysine Methyltransferase G9a. Note: nearly all actives have a fitted effect of over 75% in size. As to conditions: G9a H3K9 monomethylation, AlphaScreen, 2 h; series mostly up to 59 µM; activity, negative = inhibition: at the top concentration. An outline of the steps:
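Readings reflect AlphaScreen signal from monomethyl-H3K9 antibody detection. HMT at 20 nM; substrate b-H3K9 500 nM; cofactor SAM 20 uM; 2 h RT reaction; compounds tested as titrations in qHTS with 15 min preincubation.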
`CCCc1nc2c([nH]1)C(c1cccnc1)C(C#N)=C(N)O2` (centres undefined): the “activity, negative = inhibition” value was 4.38% (inactive).
As to `CCN1C(=O)[C@@H]2[C@@H](c3ccc(-c4cccc(Cl)c4)cc3)N3CCC[C@@]3(C(=O)OC)[C@@H]2C1=O`, the activity, negative = inhibition is 4.52% [at 2.33 µM] (inactive).
Still for that read-out and setting: the value for `CCCN(CC(=O)Nc1ccccc1OC)C(=O)CCC(=O)c1ccc(F)cc1` was 6.88% [at 102 µM] (inactive).
Regarding `COc1ccc(Nc2nc(-c3ccccc3)cs2)cc1`, the Potency is 12.6 µM (active).
Regarding `O=C(COc1coc(CN2CCN(c3ccccc3)CC2)cc1=O)N1CCc2ccccc21`, the activity, negative = inhibition was -26.4% [at 102 µM] (inactive).
Same read-out and setting: the value for `CC(=O)c1c(C)[nH]c(C(=O)OCC(=O)Nc2c(C)n(C)n(-c3ccccc3)c2=O)c1C` was -2.75% [at 102 µM] (inactive).
Take `Cc1ccc(Cl)cc1NC(=O)C(C)n1nnc2sc(-c3ccccc3)cc2c1=O` (centres undefined): the Potency was 1.12 µM (active).
`O=S(=O)([N-]c1nc2ccccc2nc1-[n+]1ccc(Cc2ccccc2)cc1)c1ccc(Br)s1`: the Potency is 11.2 µM (active).
On to `CN1CCN(c2ccccc2NC(=O)COc2ccc(C3CCCCC3)cc2)CC1`, for which the Potency is 39.8 µM (active).
With `COc1ccc(C2NC(=O)N(C)C3=C2C(=O)N(c2ccc(C(=O)O)cc2)C3)cc1` (centres undefined), the “activity, negative = inhibition” value was -0.267% (inactive).
Consider `CCOC(=O)c1sc(NC(=O)CSc2nc(O)c(Cc3ccccc3)c(=O)[nH]2)nc1C`, for which the Potency is 50.1 µM (active).
In the case of `O=C(OCCN=C1NS(=O)(=O)c2ccccc21)c1cccc([N+](=O)[O-])c1`, the activity, negative = inhibition is 27.8% [at 102 µM] (inactive).
In the case of `CN(Cc1ccccc1)Cc1ccccc1F`, the Potency was 8.91 µM (active).
For `COc1c(C)cccc1C(=O)Nc1cc(Cl)ccc1N1CCOCC1`, the “activity, negative = inhibition” value is -5.78% [at 12.7 µM] (inactive).
Still for that read-out and setting: for `CNS(=O)(=O)c1cccc(C(=O)OCC(=O)N2c3ccccc3NC(=O)C2(C)C)c1` the value was 10.5% [at 12.7 µM] (inactive); for `C/C(=N\NC(=O)NC1CCCCC1)c1ccc(OC(F)F)cc1OC(F)F`, 7.82% [at 102 µM] (inactive); for `Cc1ccccc1OCc1nc2c3cnn(-c4ccccc4F)c3ncn2n1`, 13.2% (inactive).
With `Cc1nc(N)sc1N=Nc1c(C)n(C)n(-c2ccccc2)c1=O`, the “activity, negative = inhibition” value was -3.39% [at 12.7 µM] (inactive).
`O=S(=O)(c1ccc(Br)cc1)c1nnn2c1nc(N1CCOCC1)c1sccc12`: the “activity, negative = inhibition” value is -3.15% (inactive).
Still for that read-out and setting: for `Cc1cccc(Nc2nc(C)nc(N)c2S(=O)(=O)c2ccccc2)c1` the value was 4.77% (inactive); for `CCOc1ccc(NC(=O)CSc2nncn2C)cc1`, 0.64% [at 102 µM] (inactive).
In the case of `O=C(O)c1ccc(N/N=C/c2ccc3ncccc3c2)cc1`, the Potency is 10 µM (active).
With `CC(CCN1CCN=C1N(C)C)c1ccccc1` (centres undefined), the “activity, negative = inhibition” value is 11.1% [at 2.33 µM] (inactive).
As for `S=C(Cc1ccc(Cl)cc1)N1CCOCC1`, the Potency is 14.1 µM (active).
As to `O=C(Nc1ccc2c(c1)OCO2)C1CC1(Cl)Cl` (centres undefined), the activity, negative = inhibition is 2.4% [at 12.7 µM] (inactive).
Take `Cc1cccc(-n2c(N)c(C(=O)N3CCN(C)CC3)sc2=S)c1`: the Potency is 8.91 µM (active).
`CCc1cccc(NC(=O)c2cnc(N3CCOCC3)c3ccccc23)c1`: the “activity, negative = inhibition” value was 12.6% (inactive).
Same read-out and setting: for `C=CCOC(=O)C1=C(C)OC(N)=C(C#N)C1c1ccc(F)cc1` (centres undefined) the value was 14.3% [at 2.33 µM] (inactive).
For the molecule `CC(O)COc1ccccc1` (centres undefined), the “activity, negative = inhibition” value is 25.5% (inactive).
Still for that read-out and setting: for `CN(C(=O)CSc1nc2ccc(NC(=O)COc3ccccc3)cc2s1)c1ccccc1` the value was -35% (inactive).
Take `COc1ccc(N2CCN(S(=O)(=O)c3cc4c5c(c3)C(C)C(=O)N5CCC4)CC2)cc1` (centres undefined): the Potency was 44.7 µM (active).
Turning to `O=C(CSc1ccccc1)Nc1ccc(C(=O)Nc2cccc(O)c2)cc1`, the activity, negative = inhibition was 15.3% [at 102 µM] (inactive).
On to `CC(=O)Nc1ccc(C(=O)CSc2nc3ccc(C)cc3[nH]2)cc1`, for which the Potency was 7.08 µM (active).
On to `COc1ccccc1NC(=O)CSc1oc(-c2ccco2)nc1S(=O)(=O)c1ccc(Br)cc1`, for which the “activity, negative = inhibition” value was -46% (inactive).
Still for that read-out and setting: for `O=C(O[C@@H]1[C@H](Cc2ccccc2)NS(=O)(=O)[C@H]2C[C@@H]3C=C[C@]12O3)c1ccccc1Br` the value was 6.72% [at 0.501 µM] (inactive).
With `Cc1cc(C)cc(NC(=O)CN2C(=O)c3ccccc3C2=O)c1`, the “activity, negative = inhibition” value is 30% [at 102 µM] (inactive).
Same read-out and setting: for `CC(NC(=O)CN(C)S(=O)(=O)c1ccc(F)cc1)C1CC2CCC1C2` (centres undefined) the value was 11.8% [at 12.7 µM] (inactive).
`Cc1ccc(-n2nc(CO)c(C(=O)NCCc3ccccc3)n2)cc1`: the “activity, negative = inhibition” value is 7.14% (inactive).
Take `COc1cc(OC)c(C(=O)NC2CCCCCC2)cc1OC`: the “activity, negative = inhibition” value is 13.1% [at 12.7 µM] (inactive).
For `Cc1nc2ccccc2n1CC(=O)N/N=C/c1cccnc1`, the “activity, negative = inhibition” value is -0.153% [at 102 µM] (inactive).
The same measure, in the same setting: for `CC(OC(=O)CNC(=O)c1ccco1)C(=O)Nc1ccc(Cl)cn1` (centres undefined) the value was -31.5% [at 102 µM] (inactive); for `CC(C)c1nc(CNC(=O)CC2C(=O)NCCN2Cc2ccoc2)cs1` (centres undefined), -29.4% [at 102 µM] (inactive).
The same measure, in the same setting: for `O=C(COC(=O)c1ccc2ncsc2c1)Nc1ccc(Cl)cc1` the value was -43.9% [at 12.7 µM] (inactive).
As to `N#Cc1ccccc1Cn1cnc2nc3c(cc2c1=O)CCCC3`, the “activity, negative = inhibition” value was -5.6% (inactive).
As to `CCOC(=O)c1c(-c2ccc(-c3ccccc3)cc2)csc1NC(=O)CCC(=O)O`, the “activity, negative = inhibition” value is -35% [at 102 µM] (inactive).
Still for that read-out and setting: for `CC(=O)c1ccc(NC(=O)c2nc3nc(C)cc(C(F)F)n3n2)cc1` the value was 5.77% (inactive); for `COc1ccccc1-c1cc2nc(C)c(CCC(=O)O)c(C)n2n1`, -5.37% (inactive).
Turning to `Cc1ccc(-c2csc3nnc(SCC(=O)NCc4ccco4)n23)cc1`, the Potency was 17.8 µM (active).
As to `Cc1cc(C(=O)OC(C)C(=O)Nc2cccc(S(=O)(=O)N3CCOCC3)c2)c(C)o1` (centres undefined), the activity, negative = inhibition is -16.9% [at 102 µM] (inactive).
